Measured values from PubChem BioAssay AID651789 (National Center for Advancing Translational Sciences (NCATS), 2012).
Records with an inconclusive call do not appear. Active and inactive are the calls of the source. The call rests on the fitted dose curve; in most records, active means well fitted inhibition curve with a large enough effect; inconclusive means small, poorly fitted or top-dose-only effect; inactive means no such curve, though single readings can be large or run the other way.

assay: Acumen qHTS Assay for Inhibitors of the mTORC1 Signaling Pathway in WT MEF Cells: Hit Validation; settings: Acumen imaging; series mostly up to 37.3 µM; further: nearly all actives have a fitted effect of over 60% in size
Summary of the method: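 Read-out is immunofluorescent phospho-rpS6 (Ser235/236) normalised to PI-stained cell number, reported as % active cells using a 7.5 nM rapamycin threshold. Cells: WT or Tsc2-/-, p53-/- MEFs, compound-exposed 24 h at 37C; PI count also tracks viability.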
Potency means the concentration at half of the fitted maximal effect.

Potency, inactive:
Cc1ccc(NC(=O)c2c(C)oc3ccc(O)c(CN(C)Cc4ccccc4)c23)c(C)c1, CCOC(=O)c1ccc(N2C(=O)c3n[nH]c(-c4cccs4)c3C2c2cccc(F)c2)cc1 (centres undefined), CCN(CC)Cc1c(NC(=O)c2ccc(OC)cc2)sc2c1CCCC2, CCc1ccc(OCC(=O)Nc2ccc3oc(-c4ccc(OC)cc4)nc3c2)cc1, Cc1ccc(NC(=O)CSc2nc(=O)cc(N)n2CCc2ccccc2)cc1, CCc1ccc2ncc(S(=O)(=O)c3ccc(Cl)cc3)c(N3CCN(CC)CC3)c2c1, COc1cccc(-c2nc(SCC(=O)NCC3CCCO3)c(-c3ccc(F)cc3)[nH]2)c1 (centres undefined), O=C(CCCn1c(=O)c2ccccc2n(Cc2cccc(Cl)c2)c1=O)NCCc1ccc(Cl)cc1, COc1ccc(-c2noc(CSc3nc(N)cc(=O)[nH]3)n2)cc1, O=S(=O)(NCc1nc2cccnc2n1Cc1ccccc1Cl)c1ccc(F)c(Cl)c1, COc1ccc(CCNC(=O)c2ccc3c(c2)N(Cc2ccccc2)CCS3)cc1OC, CCCSc1oc(-c2ccco2)nc1S(=O)(=O)c1ccc(Br)cc1, Cc1nn(CCCC(=O)NCc2ccccc2)c(=O)c2c1sc1ccccc12, Cc1nn(CCCC(=O)NCc2cccc(Cl)c2)c(=O)c2c1sc1ccccc12, Cc1c(C(=O)Nc2ccc(F)cc2F)nnn1-c1ccccc1Br, NS(=O)(=O)c1cc(C(=O)O)c(NCc2ccco2)cc1Cl, Nc1nc(Nc2ccccc2F)sc1C(=O)c1ccc(Cl)cc1, CCOc1ccc(Nc2nc(-c3cccc(Cl)c3)c3c(n2)-c2ccccc2OC3)cc1, COCCCNC(=O)c1ccc(CSc2nc3cccnc3n2Cc2ccc(OC)cc2)cc1, CCOc1ccccc1NC(=O)c1cn(C2CCCC2)c(=O)c2c1c1ccccc1n2C

Potency, active:
COCc1oc2ccc(NS(=O)(=O)c3ccc(C)cc3)cc2c1C(=O)OC 5.85 µM, CCc1ccc(NC(=O)C2CCCN(S(=O)(=O)c3c(C)noc3/C=C/N(C)C)C2)cc1 (centres undefined) 2.07 µM, CCCCS(=O)(=O)c1oc(-c2ccc(F)cc2)nc1S(=O)(=O)c1ccccc1 0.656 µM, CCOc1ccc(N(Cc2ccccc2)C(=O)c2nc(S(C)(=O)=O)ncc2Cl)cc1 2.07 µM
